LAP4 TOR yeast: modulators of LAP4-GFP expression in yeast, primary screen, S. cerevisiae, multiplex flow cytometry, MLPCN library | AID 2023, 2009 | 3 h; median GFP as percent of DMSO wells | 320,000 tested, 0.34% active | GFP response vs DMSO, % at 10 µM;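 active = GFP response vs DMSO above a set limit, about the screen mean plus 3 SD, cut at about 150% in these data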
AGP1-GFP MLPCN: modulators of AGP1-GFP expression in yeast TOR pathway, primary screen, cell-based, multiplex flow cytometry, S. cerevisiae, MLPCN library | AID 2066, 2009 | 320,000 tested, 0.02% active | GFP response vs DMSO, % at 10 µM | 3 h; GFP as percent of DMSO wells;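 active = GFP response relative to DMSO above a set limit, near screen average plus 3 SD, cut at about 150% in these data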;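 also: median GFP channel fluorescence of the gated AGP1 strain per well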
RPL19A-GFP yeast: RPL19A-GFP expression modulators in yeast, primary screen, cell-based, S. cerevisiae, multiplex flow cytometry, MLPCN. 330,000 tested, 0.3% active. S. cerevisiae RPL19A-GFP strain, 3 h; stronger effect = lower value. AID 2025, 2009. percent response vs DMSO, % at 10 µM;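 active = percent response vs DMSO below 50%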;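 also: median channel GFP fluorescence of the barcoded RPL19A-GFP strain; ratio of sample median GFP to plate DMSO average so 100% = DMSO; lower means less RPL19A-GFP as with rapamycin TOR inhibition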
Efflux pump inh: inhibitors of Candida efflux pumps in yeast, primary screen, S. cerevisiae, Nile Red, multiplex; AID 485275, 2010; inhibition, % at 10 µM; S. cerevisiae Candida pump triplex; 330,000 tested, 0.44% active;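 active = plate passing quality check with inhibition over a set limit, or well fluorescence over plate mean plus 4 SD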;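 also: Nile Red retained in pooled yeast measured as flow cytometry median fluorescence; 0% = buffer negative control and 100% = Enniatin B positive control; higher means more Nile Red kept so more efflux inhibition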
MEP2 TOR yeast: modulators of MEP2-GFP levels in yeast, primary screen, S. cerevisiae, multiplex flow cytometry, MLPCN library. S. cerevisiae MEP2-GFP strain, 3 h; 100% = DMSO control level. GFP response vs DMSO, % at 10 µM. 330,000 tested, 0.51% active. AID 2016, 2009;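 active = GFP response versus DMSO above a set limit, roughly screen mean plus 3 SD, cut at about 180% in these data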;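 also: median GFP fluorescence of the barcode-gated MEP2-GFP cells per well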
CIT2 TOR yeast: modulators of CIT2-GFP expression in yeast, primary screen, S. cerevisiae, GFP fusion, multiplex flow cytometry, MLPCN library; 320,000 tested, 0.065% active; S. cerevisiae CIT2-GFP strain, 3 h; 100 means same as DMSO wells; AID 2029, 2009; GFP response vs DMSO, % at 10 µM;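 active = GFP response relative to DMSO above a set limit, near the screen mean plus 3 SD, cut at about 150% in these data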;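 also: ratio of well median GFP fluorescence to mean of DMSO wells on the plate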
Yeast cmpd fluor: counter-screen for efflux pump inhibitors: compound fluorescence. shares compounds with Efflux pump inh. S. cerevisiae AD/pABC3, flow cytometry. fluorescence ratio to DMSO, % at 10 µM. 1,700 tested, 4% active;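 active = fluorescence ratio to DMSO above its plate's cutoff, the plate mean ratio plus 5 SD, cut at about 210% in these data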;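 also: unstained yeast with no Nile Red so the signal is compound autofluorescence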
CaMdr1 efflux inh: inhibitors of Candida albicans Mdr1 efflux, confirmation, flow cytometry, singleplex, Cherry Pick1 set | AID 588518, 2011 | inhibition, % at 10 µM | 1,700 tested, 1% active | S. cerevisiae AD/CaMDR1, Nile Red efflux | shares compounds with Efflux pump inh; in the data active = inhibition above about 26%;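 also: 0% = DMSO vehicle and 100% = reference inhibitor; higher means more Nile Red retained so more efflux inhibition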
CaCdr2 efflux inh: inhibitors of Candida albicans Cdr2 efflux pump, confirmation, S. cerevisiae AD/CaCDR2, flow cytometry, cherry pick 1, singleplex | shares compounds with Efflux pump inh | Nile Red retention | Nile Red retention ratio vs DMSO, % at 10 µM | 1,700 tested, 4% active; in the data active = Nile Red retention ratio vs DMSO above about 190%;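 also: higher ratio means more blocking of Cdr2 efflux of the dye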
CaCdr1 efflux inh: inhibitors of Candida albicans Cdr1 efflux pump, confirmation, S. cerevisiae AD/CaCDR1, flow cytometry, cherry pick 1, singleplex. Nile Red efflux. inhibition, % at 10 µM. shares compounds with Efflux pump inh. AID 588522, 2011. 1,700 tested, 1% active;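 active = inhibition above the screen-wide mean plus twice its standard deviation, cut at about 32% in these data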
* = called active by the depositor; . = not tested or not shown. In the library only some 1.3% were active in any assay of this set; here they are far more common.

SMILES	LAP4 TOR yeast	AGP1-GFP MLPCN	RPL19A-GFP yeast	Efflux pump inh	MEP2 TOR yeast	CIT2 TOR yeast	Yeast cmpd fluor	CaMdr1 efflux inh	CaCdr2 efflux inh	CaCdr1 efflux inh
O=C(COC(=O)c1ccc(S(=O)(=O)Nc2ccccc2)cc1)NCCN1C(=O)CSC1=O	99.8	102.3	99.3	-0.1	105.9	108.3	.	.	.	.
Cn1cccc1Cc1nnc(SCC(=O)Nc2ccccc2)n1-c1ccc(F)cc1	102.9	105.2	102.2	0.1	109.1	96.8	101.4	-0.1	103.9	-0.1
O=[N+]([O-])c1ccc(N2N=C(c3ccco3)CC2c2ccccc2)cc1 (configuration not stated)	132.0	63.1	93.2	0.5*	121.5	223.4*	99.3	0.1	95.4	-0.2
COc1ccccc1-n1c(CNC(=O)c2ccc(S(=O)(=O)N3CCCCC3)cc2)n[nH]c1=S	83.8	102.5	98.8	0.1	96.5	93.0	.	.	.	.
COc1ccc(-n2c(Cc3cccn3C)nnc2SCC(=O)Nc2cccc(F)c2)cc1	96.8	104.0	99.3	-0.1	109.1	98.8	84.4	-0.1	99.6	-0.4
COc1ccc(OCC(=O)NNC(=S)NC(=O)C2CC2)cc1	102.1	99.4	110.0	-0.3	107.0	92.4	.	.	.	.
C/C(=N\NC(=O)c1nnn(-c2nonc2N)c1CSc1ccccc1)c1ccc2c(c1)OCO2	97.2	105.3	100.8	1.0*	104.0	102.6	104.7	0.0	118.7	0.1
COc1ccccc1/C=C/C1=NC(=C\C=C/c2ccccc2)/C(=O)O1	92.5	99.8	104.1	5.2*	97.3	101.7	112.7	0.1	110.1	0.4
Cc1csc2c(N3CCN(C(=S)Nc4ccc(F)cc4F)CC3)ncnc12	116.6	111.3	101.8	0.0	102.8	108.7	.	.	.	.
COc1ccc(-n2cc(-c3ccccc3)c3c(NN4CCOCC4)ncnc32)cc1	118.3	104.3	98.3	2.5*	104.4	90.2	109.0	0.1	106.3	0.2
Cc1cc2ccccc2n1CCNC(=O)c1ccc(Br)o1	110.8	93.9	96.5	1.3*	100.3	83.3	100.0	-0.1	94.0	-0.1
O=C(C1CCC1)N1CCc2cc(S(=O)(=O)Nc3ccc4c(c3)OCCO4)ccc21	86.2	100.9	100.0	-0.1	94.0	.	111.5	0.1	95.1	-0.1
COc1ccccc1N/C(N)=N/c1nc(C(F)(F)F)cc(=O)[nH]1	96.5	98.9	101.5	-0.3	101.7	104.9	.	.	.	.
CN1C(C(=O)Nc2ccc(OC(F)(F)F)cc2)=CC(c2ccc3c(c2)OCO3)=NS1(=O)=O	103.2	106.3	101.8	-0.1	104.7	107.4	.	.	.	.
NCCSc1c(-c2ccccc2)[nH]c2ccccc12	97.8	112.3	106.4	0.1	103.4	121.6	.	.	.	.
Cc1cc(=O)oc2cc(OCC(=O)OCC(=O)NCCc3ccccc3)ccc12	98.6	101.0	97.9	0.1	99.1	89.2	.	.	.	.
COc1ccc(CCNC(=O)c2ccc(-c3ccc([N+](=O)[O-])cc3Cl)o2)cc1	96.8	94.2	100.4	6.7*	101.2	88.1	141.7	0.2	99.7	0.2

Screens deposited in PubChem by NMMLSC.
